# Test results taken from paper PMC11006913.
# Numbering of substitutions follows the chain as printed.
# How the values were obtained:
# Assay in all cases: PBM; 200 nM protein, PBS
# Details in all cases: dsDNA, one strand shown
# HOXB4 [1] = molecular target: HOXB4 (Homo sapiens, UniProt P17483 148-234)
# VENTX [2] = molecular target: T1, VENTX (Homo sapiens, UniProt O95231 78-163, R121Q)
# T1 sequence: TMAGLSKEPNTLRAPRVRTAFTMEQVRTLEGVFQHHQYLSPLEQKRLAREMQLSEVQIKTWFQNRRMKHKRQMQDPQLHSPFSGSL
# HOXB9 [3] = molecular target: HOXB9 (Homo sapiens, UniProt P17482 171-250, T197M)
# HOXA4 [4] = molecular target: HOXA4 (Homo sapiens, UniProt Q00056 201-287, W262R)
# HOXC9 [5] = molecular target: HOXC9 (Homo sapiens, UniProt P31274 178-260, K195R)
# VENTX [6] = molecular target: T2, VENTX (Homo sapiens, UniProt O95231 78-163)
# T2 sequence: T1 sequence with Q44R
# HOXA7 [7] = molecular target: HOXA7 (Homo sapiens, UniProt P31268 116-202)
# HOXC10 [8] = molecular target: HOXC10 (Homo sapiens, UniProt Q9NYD6 254-340)
# PAX4 [9] = molecular target: T3, PAX4 (Homo sapiens, UniProt O43316 9-242, R200K)
# T3 sequence: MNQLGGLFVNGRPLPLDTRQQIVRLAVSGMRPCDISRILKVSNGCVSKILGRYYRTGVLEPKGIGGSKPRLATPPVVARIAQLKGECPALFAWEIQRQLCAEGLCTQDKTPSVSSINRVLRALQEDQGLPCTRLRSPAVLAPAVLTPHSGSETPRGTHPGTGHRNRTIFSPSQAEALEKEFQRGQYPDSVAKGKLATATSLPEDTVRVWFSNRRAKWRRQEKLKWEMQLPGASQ
# VENTX [10] = molecular target: T4, VENTX (Homo sapiens, UniProt O95231 78-163, Y115F)
# T4 sequence: T1 sequence with Y38F, Q44R
# PAX4 [11] = molecular target: T5, PAX4 (Homo sapiens, UniProt O43316 9-242)
# T5 sequence: T3 sequence with K192R
# HOXB6 [12] = molecular target: HOXB6 (Homo sapiens, UniProt P17509 132-218, K202E)
# HOXA2 [13] = molecular target: HOXA2 (Homo sapiens, UniProt O43364 129-215, R185T)
# HOXA4 [14] = molecular target: HOXA4 (Homo sapiens, UniProt Q00056 201-287, R217L)
# HOXB9 [15] = molecular target: HOXB9 (Homo sapiens, UniProt P17482 171-250)
# HOXB4 [16] = molecular target: HOXB4 (Homo sapiens, UniProt P17483 148-234, V174I)
# HOXC9 [17] = molecular target: HOXC9 (Homo sapiens, UniProt P31274 178-260)
# PAX4 [18] = molecular target: T6, PAX4 (Homo sapiens, UniProt O43316 9-242, R200Q)
# T6 sequence: T3 sequence with K192Q
# HOXC9 [19] = molecular target: HOXC9 (Homo sapiens, UniProt P31274 178-260, R193K)
# HOXA2 [20] = molecular target: HOXA2 (Homo sapiens, UniProt O43364 129-215, R185K)
# PAX4 [21] = molecular target: T7, PAX4 (Homo sapiens, UniProt O43316 9-242, F177V)
# T7 sequence: T3 sequence with F169V, K192R
# HOXA4 [22] = molecular target: HOXA4 (Homo sapiens, UniProt Q00056 201-287)
# HOXC10 [23] = molecular target: HOXC10 (Homo sapiens, UniProt Q9NYD6 254-340, K271E)
# PAX4 [24] = molecular target: T8, PAX4 (Homo sapiens, UniProt O43316 9-242, F177Y)
# T8 sequence: T3 sequence with F169Y, K192R
# VAX1 [25] = molecular target: VAX1 (Homo sapiens, UniProt Q5SQQ9 86-172)
# HOXD13 [26] = molecular target: HOXD13 (Homo sapiens, UniProt P35453 263-343, T313A)
# HOXB9 [27] = molecular target: HOXB9 (Homo sapiens, UniProt P17482 171-250, R186Q)
# HOXC9 [28] = molecular target: HOXC9 (Homo sapiens, UniProt P31274 178-260, R222W)
# VAX1 [29] = molecular target: VAX1 (Homo sapiens, UniProt Q5SQQ9 86-172, T142I)
# PAX4 [30] = molecular target: T9, PAX4 (Homo sapiens, UniProt O43316 9-242, R227W)
# T9 sequence: T3 sequence with K192R, R219W
# HOXA2 [31] = molecular target: HOXA2 (Homo sapiens, UniProt O43364 129-215, Y150S)
# HOXA7 [32] = molecular target: HOXA7 (Homo sapiens, UniProt P31268 116-202, W177C)
# HOXA4 [33] = molecular target: HOXA4 (Homo sapiens, UniProt Q00056 201-287, W262F)
# HOXA2 [34] = molecular target: HOXA2 (Homo sapiens, UniProt O43364 129-215)
# VAX1 [35] = molecular target: VAX1 (Homo sapiens, UniProt Q5SQQ9 86-172, K157R)
# HOXB6 [36] = molecular target: HOXB6 (Homo sapiens, UniProt P17509 132-218)
# HESX1 [37] = molecular target: HESX1 (Homo sapiens, UniProt Q9UBX0 95-180, R165K)
# HESX1 [38] = molecular target: HESX1 (Homo sapiens, UniProt Q9UBX0 95-180)
# HESX1 [39] = molecular target: HESX1 (Homo sapiens, UniProt Q9UBX0 95-180, P111T)
# PRRX1 = PRRX1 (Homo sapiens, UniProt P54821 80-166)
# SHOX [40] = molecular target: SHOX (Homo sapiens, UniProt O15266 103-189)
# HOXD13 [41] = molecular target: HOXD13 (Homo sapiens, UniProt P35453 263-343, T313R)
# SHOX [42] = molecular target: SHOX (Homo sapiens, UniProt O15266 103-189, R173C)
# HOXD13 [43] = molecular target: HOXD13 (Homo sapiens, UniProt P35453 263-343)
# ALX1 [44] = molecular target: ALX1 (Homo sapiens, UniProt Q15699 118-204, L144V)
# ALX1 [45] = molecular target: ALX1 (Homo sapiens, UniProt Q15699 118-204, L144R)
# ALX1 [46] = molecular target: ALX1 (Homo sapiens, UniProt Q15699 118-204)
# HESX1 [47] = molecular target: HESX1 (Homo sapiens, UniProt Q9UBX0 95-180, F115L)
# Chain of HESX1 (Homo sapiens, UniProt Q9UBX0 95-180, F115L) (Q9UBX0 95-180 F115L): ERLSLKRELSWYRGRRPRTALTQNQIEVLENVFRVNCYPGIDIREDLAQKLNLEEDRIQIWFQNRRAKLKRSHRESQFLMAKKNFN
# Chain of HESX1 (Homo sapiens, UniProt Q9UBX0 95-180, R165K) (Q9UBX0 95-180 R165K): as the sequence (Q9UBX0 95-180 F115L) above, with L21F, R71K counted along it
# Chain of HOXB4 (Homo sapiens, UniProt P17483 148-234, V174I) (P17483 148-234 V174I): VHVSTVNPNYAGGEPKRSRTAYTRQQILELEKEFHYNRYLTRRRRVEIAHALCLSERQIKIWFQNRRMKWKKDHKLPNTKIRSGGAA
# Chain of HESX1 (Homo sapiens, UniProt Q9UBX0 95-180, P111T) (Q9UBX0 95-180 P111T): as the sequence (Q9UBX0 95-180 F115L) above, with P17T, L21F counted along it
# Chain of HESX1 (Homo sapiens, UniProt Q9UBX0 95-180) (Q9UBX0 95-180): as the sequence (Q9UBX0 95-180 F115L) above, with L21F counted along it
# Chain of HOXB4 (Homo sapiens, UniProt P17483 148-234) (P17483 148-234): as the sequence (P17483 148-234 V174I) above, with I27V counted along it
# Chain of HOXD13 (Homo sapiens, UniProt P35453 263-343, T313A) (P35453 263-343 T313A): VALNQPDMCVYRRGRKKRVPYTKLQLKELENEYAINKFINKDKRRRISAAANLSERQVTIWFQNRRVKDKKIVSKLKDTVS
# Chain of SHOX (Homo sapiens, UniProt O15266 103-189, R173C) (O15266 103-189 R173C): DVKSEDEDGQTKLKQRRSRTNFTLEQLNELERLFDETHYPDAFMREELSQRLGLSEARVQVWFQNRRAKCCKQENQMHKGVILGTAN
# Chain of SHOX (Homo sapiens, UniProt O15266 103-189) (O15266 103-189): as the sequence (O15266 103-189 R173C) above, with C71R counted along it
# Chain of HOXB6 (Homo sapiens, UniProt P17509 132-218, K202E) (P17509 132-218 K202E): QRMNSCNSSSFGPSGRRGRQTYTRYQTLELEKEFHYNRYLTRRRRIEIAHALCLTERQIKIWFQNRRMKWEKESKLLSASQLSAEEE
# Chain of HOXC9 (Homo sapiens, UniProt P31274 178-260) (P31274 178-260): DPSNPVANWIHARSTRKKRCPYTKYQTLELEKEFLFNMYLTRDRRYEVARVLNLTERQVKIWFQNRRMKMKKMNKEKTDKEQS
# Chain of HOXA7 (Homo sapiens, UniProt P31268 116-202) (P31268 116-202): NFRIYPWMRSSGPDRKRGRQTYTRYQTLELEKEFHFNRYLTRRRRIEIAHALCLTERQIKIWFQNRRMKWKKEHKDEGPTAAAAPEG
# Chain of ALX1 (Homo sapiens, UniProt Q15699 118-204, L144V) (Q15699 118-204 L144V): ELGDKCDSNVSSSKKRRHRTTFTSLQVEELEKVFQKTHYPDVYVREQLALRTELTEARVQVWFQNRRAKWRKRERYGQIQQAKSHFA
# Chain of HOXC10 (Homo sapiens, UniProt Q9NYD6 254-340, K271E) (Q9NYD6 254-340 K271E): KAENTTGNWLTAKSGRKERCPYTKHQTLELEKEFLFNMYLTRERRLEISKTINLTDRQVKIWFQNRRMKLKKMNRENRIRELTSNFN
# Chain of HOXA2 (Homo sapiens, UniProt O43364 129-215, R185K) (O43364 129-215 R185K): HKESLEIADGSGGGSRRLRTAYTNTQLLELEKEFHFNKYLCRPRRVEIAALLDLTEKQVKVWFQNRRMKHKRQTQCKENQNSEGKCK
# Chain of HOXB6 (Homo sapiens, UniProt P17509 132-218) (P17509 132-218): as the sequence (P17509 132-218 K202E) above, with E71K counted along it
# Chain of VAX1 (Homo sapiens, UniProt Q5SQQ9 86-172, T142I) (Q5SQQ9 86-172 T142I): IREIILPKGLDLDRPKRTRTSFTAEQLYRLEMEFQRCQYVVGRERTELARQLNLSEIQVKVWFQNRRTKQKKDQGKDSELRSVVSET
# Chain of HOXA2 (Homo sapiens, UniProt O43364 129-215, Y150S) (O43364 129-215 Y150S): as the sequence (O43364 129-215 R185K) above, with Y22S, K57R counted along it
# Chain of ALX1 (Homo sapiens, UniProt Q15699 118-204, L144R) (Q15699 118-204 L144R): as the sequence (Q15699 118-204 L144V) above, with V27R counted along it
# Chain of ALX1 (Homo sapiens, UniProt Q15699 118-204) (Q15699 118-204): as the sequence (Q15699 118-204 L144V) above, with V27L counted along it
# Chain of HOXA4 (Homo sapiens, UniProt Q00056 201-287) (Q00056 201-287): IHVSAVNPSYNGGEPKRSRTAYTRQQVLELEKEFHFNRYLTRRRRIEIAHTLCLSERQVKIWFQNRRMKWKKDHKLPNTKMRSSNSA
# Chain of HOXA2 (Homo sapiens, UniProt O43364 129-215, R185T) (O43364 129-215 R185T): as the sequence (O43364 129-215 R185K) above, with K57T counted along it
# Chain of HOXC9 (Homo sapiens, UniProt P31274 178-260, R222W) (P31274 178-260 R222W): as the sequence (P31274 178-260) above, with R45W counted along it
# Chain of HOXC10 (Homo sapiens, UniProt Q9NYD6 254-340) (Q9NYD6 254-340): as the sequence (Q9NYD6 254-340 K271E) above, with E18K counted along it
# Chain of HOXD13 (Homo sapiens, UniProt P35453 263-343) (P35453 263-343): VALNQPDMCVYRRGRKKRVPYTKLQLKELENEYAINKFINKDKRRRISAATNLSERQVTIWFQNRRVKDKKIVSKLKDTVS
# Chain of HOXA2 (Homo sapiens, UniProt O43364 129-215) (O43364 129-215): as the sequence (O43364 129-215 R185K) above, with K57R counted along it
# Chain of HOXC9 (Homo sapiens, UniProt P31274 178-260, K195R) (P31274 178-260 K195R): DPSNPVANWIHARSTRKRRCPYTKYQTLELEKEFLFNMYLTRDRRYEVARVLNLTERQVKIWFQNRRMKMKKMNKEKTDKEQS
# Chain of HOXA4 (Homo sapiens, UniProt Q00056 201-287, W262R) (Q00056 201-287 W262R): as the sequence (Q00056 201-287) above, with W62R counted along it
# Chain of HOXA4 (Homo sapiens, UniProt Q00056 201-287, R217L) (Q00056 201-287 R217L): as the sequence (Q00056 201-287) above, with R17L counted along it
# Chain of PRRX1 (P54821 80-166): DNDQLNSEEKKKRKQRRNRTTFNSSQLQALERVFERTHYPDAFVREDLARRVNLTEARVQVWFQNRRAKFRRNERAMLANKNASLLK
# Chain of HOXA4 (Homo sapiens, UniProt Q00056 201-287, W262F) (Q00056 201-287 W262F): as the sequence (Q00056 201-287) above, with W62F counted along it
# Chain of VAX1 (Homo sapiens, UniProt Q5SQQ9 86-172, K157R) (Q5SQQ9 86-172 K157R): as the sequence (Q5SQQ9 86-172 T142I) above, with I57T, K72R counted along it
# Chain of HOXB9 (Homo sapiens, UniProt P17482 171-250, R186Q) (P17482 171-250 R186Q): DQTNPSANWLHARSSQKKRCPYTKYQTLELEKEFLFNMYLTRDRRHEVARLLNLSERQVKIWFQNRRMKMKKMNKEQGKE
# Chain of HOXD13 (Homo sapiens, UniProt P35453 263-343, T313R) (P35453 263-343 T313R): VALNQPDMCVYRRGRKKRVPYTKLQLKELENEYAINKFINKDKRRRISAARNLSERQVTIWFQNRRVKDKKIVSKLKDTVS
# Chain of HOXA7 (Homo sapiens, UniProt P31268 116-202, W177C) (P31268 116-202 W177C): as the sequence (P31268 116-202) above, with W62C counted along it
# Chain of HOXC9 (Homo sapiens, UniProt P31274 178-260, R193K) (P31274 178-260 R193K): as the sequence (P31274 178-260) above, with R16K counted along it
# Chain of HOXB9 (Homo sapiens, UniProt P17482 171-250) (P17482 171-250): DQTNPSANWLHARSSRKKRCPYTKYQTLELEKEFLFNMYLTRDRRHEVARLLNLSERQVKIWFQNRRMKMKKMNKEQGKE
# Chain of HOXB9 (Homo sapiens, UniProt P17482 171-250, T197M) (P17482 171-250 T197M): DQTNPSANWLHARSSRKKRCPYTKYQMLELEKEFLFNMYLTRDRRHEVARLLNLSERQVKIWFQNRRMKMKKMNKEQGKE
# Chain of VAX1 (Homo sapiens, UniProt Q5SQQ9 86-172) (Q5SQQ9 86-172): as the sequence (Q5SQQ9 86-172 T142I) above, with I57T counted along it
sequence,measurement,setting,value
CATTAATG,binding signal,HOXB4 [1],"13.4 upbm affinity estimate (log intensity, higher = more binding, comparable within an allelic series)"
same,binding signal,VENTX [2],"11.8 upbm affinity estimate (log intensity, higher = more binding, comparable within an allelic series)"
same,binding signal,HOXB9 [3],"10.3 upbm affinity estimate (log intensity, higher = more binding, comparable within an allelic series)"
same,binding signal,HOXA4 [4],"10.7 upbm affinity estimate (log intensity, higher = more binding, comparable within an allelic series)"
same,binding signal,HOXC9 [5],"12.8 upbm affinity estimate (log intensity, higher = more binding, comparable within an allelic series)"
same,binding signal,VENTX [6],"12.5 upbm affinity estimate (log intensity, higher = more binding, comparable within an allelic series)"
same,binding signal,HOXA7 [7],"12 upbm affinity estimate (log intensity, higher = more binding, comparable within an allelic series)"
same,binding signal,HOXC10 [8],"12.3 upbm affinity estimate (log intensity, higher = more binding, comparable within an allelic series)"
same,binding signal,PAX4 [9],"11.8 upbm affinity estimate (log intensity, higher = more binding, comparable within an allelic series)"
same,binding signal,VENTX [10],"11.8 upbm affinity estimate (log intensity, higher = more binding, comparable within an allelic series)"
same,binding signal,PAX4 [11],"12.2 upbm affinity estimate (log intensity, higher = more binding, comparable within an allelic series)"
same,binding signal,HOXB6 [12],"10.3 upbm affinity estimate (log intensity, higher = more binding, comparable within an allelic series)"
same,binding signal,HOXA2 [13],"12.6 upbm affinity estimate (log intensity, higher = more binding, comparable within an allelic series)"
same,binding signal,HOXA4 [14],"12.3 upbm affinity estimate (log intensity, higher = more binding, comparable within an allelic series)"
same,binding signal,HOXB9 [15],"12.1 upbm affinity estimate (log intensity, higher = more binding, comparable within an allelic series)"
same,binding signal,HOXB4 [16],"14 upbm affinity estimate (log intensity, higher = more binding, comparable within an allelic series)"
same,binding signal,HOXC9 [17],"12.9 upbm affinity estimate (log intensity, higher = more binding, comparable within an allelic series)"
same,binding signal,PAX4 [18],"11.9 upbm affinity estimate (log intensity, higher = more binding, comparable within an allelic series)"
same,binding signal,HOXC9 [19],"12.8 upbm affinity estimate (log intensity, higher = more binding, comparable within an allelic series)"
same,binding signal,HOXA2 [20],"13.4 upbm affinity estimate (log intensity, higher = more binding, comparable within an allelic series)"
same,binding signal,PAX4 [21],"10.5 upbm affinity estimate (log intensity, higher = more binding, comparable within an allelic series)"
same,binding signal,HOXA4 [22],"14.2 upbm affinity estimate (log intensity, higher = more binding, comparable within an allelic series)"
same,binding signal,HOXC10 [23],"12.2 upbm affinity estimate (log intensity, higher = more binding, comparable within an allelic series)"
same,binding signal,PAX4 [24],"11 upbm affinity estimate (log intensity, higher = more binding, comparable within an allelic series)"
same,binding signal,VAX1 [25],"12.7 upbm affinity estimate (log intensity, higher = more binding, comparable within an allelic series)"
same,binding signal,HOXD13 [26],"11.6 upbm affinity estimate (log intensity, higher = more binding, comparable within an allelic series)"
same,binding signal,HOXB9 [27],"11.9 upbm affinity estimate (log intensity, higher = more binding, comparable within an allelic series)"
same,binding signal,HOXC9 [28],"11 upbm affinity estimate (log intensity, higher = more binding, comparable within an allelic series)"
same,binding signal,VAX1 [29],"12.5 upbm affinity estimate (log intensity, higher = more binding, comparable within an allelic series)"
same,binding signal,PAX4 [30],"10.9 upbm affinity estimate (log intensity, higher = more binding, comparable within an allelic series)"
same,binding signal,HOXA2 [31],"11.1 upbm affinity estimate (log intensity, higher = more binding, comparable within an allelic series)"
same,binding signal,HOXA7 [32],"8.9 upbm affinity estimate (log intensity, higher = more binding, comparable within an allelic series)"
same,binding signal,HOXA4 [33],"11.7 upbm affinity estimate (log intensity, higher = more binding, comparable within an allelic series)"
same,binding signal,HOXA2 [34],"12.3 upbm affinity estimate (log intensity, higher = more binding, comparable within an allelic series)"
same,binding signal,VAX1 [35],"12.8 upbm affinity estimate (log intensity, higher = more binding, comparable within an allelic series)"
same,binding signal,HOXB6 [36],"12.4 upbm affinity estimate (log intensity, higher = more binding, comparable within an allelic series)"
AACAATAC,binding signal,HESX1 [37],"7.27 upbm affinity estimate (log intensity, higher = more binding, comparable within an allelic series)"
same,binding signal,HESX1 [38],"7.3 upbm affinity estimate (log intensity, higher = more binding, comparable within an allelic series)"
same,binding signal,HESX1 [39],"7.19 upbm affinity estimate (log intensity, higher = more binding, comparable within an allelic series)"
same,binding signal,PRRX1,"10.9 upbm affinity estimate (log intensity, higher = more binding, comparable within an allelic series)"
CCGCAAGG,binding signal,HOXB4 [1],"7.78 upbm affinity estimate (log intensity, higher = more binding, comparable within an allelic series)"
same,binding signal,SHOX [40],"7.17 upbm affinity estimate (log intensity, higher = more binding, comparable within an allelic series)"
same,binding signal,HOXB4 [16],"7.66 upbm affinity estimate (log intensity, higher = more binding, comparable within an allelic series)"
same,binding signal,HOXD13 [41],"9.53 upbm affinity estimate (log intensity, higher = more binding, comparable within an allelic series)"
same,binding signal,SHOX [42],"7.2 upbm affinity estimate (log intensity, higher = more binding, comparable within an allelic series)"
same,binding signal,HOXD13 [43],"9.5 upbm affinity estimate (log intensity, higher = more binding, comparable within an allelic series)"
same,binding signal,HOXD13 [26],"9.67 upbm affinity estimate (log intensity, higher = more binding, comparable within an allelic series)"
CGCAGGCG,binding signal,HOXB4 [1],"7.74 upbm affinity estimate (log intensity, higher = more binding, comparable within an allelic series)"
same,binding signal,SHOX [40],"7.28 upbm affinity estimate (log intensity, higher = more binding, comparable within an allelic series)"
same,binding signal,HOXB4 [16],"7.65 upbm affinity estimate (log intensity, higher = more binding, comparable within an allelic series)"
same,binding signal,ALX1 [44],"6.44 upbm affinity estimate (log intensity, higher = more binding, comparable within an allelic series)"
same,binding signal,SHOX [42],"7.07 upbm affinity estimate (log intensity, higher = more binding, comparable within an allelic series)"
same,binding signal,ALX1 [45],"6.71 upbm affinity estimate (log intensity, higher = more binding, comparable within an allelic series)"
same,binding signal,ALX1 [46],"6.49 upbm affinity estimate (log intensity, higher = more binding, comparable within an allelic series)"
AACCTATT,binding signal,HESX1 [37],"8.08 upbm affinity estimate (log intensity, higher = more binding, comparable within an allelic series)"
same,binding signal,HESX1 [38],"8.17 upbm affinity estimate (log intensity, higher = more binding, comparable within an allelic series)"
same,binding signal,HESX1 [39],"7.48 upbm affinity estimate (log intensity, higher = more binding, comparable within an allelic series)"
CGATATTA,binding signal,HESX1 [37],"8.16 upbm affinity estimate (log intensity, higher = more binding, comparable within an allelic series)"
same,binding signal,HESX1 [38],"8.27 upbm affinity estimate (log intensity, higher = more binding, comparable within an allelic series)"
same,binding signal,HESX1 [39],"7.74 upbm affinity estimate (log intensity, higher = more binding, comparable within an allelic series)"
CATTAGAG,binding signal,HESX1 [37],"8.32 upbm affinity estimate (log intensity, higher = more binding, comparable within an allelic series)"
same,binding signal,HESX1 [38],"8.46 upbm affinity estimate (log intensity, higher = more binding, comparable within an allelic series)"
same,binding signal,HESX1 [47],"6.84 upbm affinity estimate (log intensity, higher = more binding, comparable within an allelic series)"
ATGTATAA,binding signal,HESX1 [37],"7.77 upbm affinity estimate (log intensity, higher = more binding, comparable within an allelic series)"
same,binding signal,HESX1 [38],"7.72 upbm affinity estimate (log intensity, higher = more binding, comparable within an allelic series)"
same,binding signal,HESX1 [39],"7.36 upbm affinity estimate (log intensity, higher = more binding, comparable within an allelic series)"
TAACGATA,binding signal,HESX1 [37],"7.67 upbm affinity estimate (log intensity, higher = more binding, comparable within an allelic series)"
same,binding signal,HESX1 [38],"7.8 upbm affinity estimate (log intensity, higher = more binding, comparable within an allelic series)"
same,binding signal,HESX1 [39],"7.53 upbm affinity estimate (log intensity, higher = more binding, comparable within an allelic series)"
